Records with an inconclusive call do not appear. A call without a number means that no potency is given here. Calls of active or inactive are those of the source. Unless noted, calls come from the whole dose curve; as a rule, active = well fitted curve in the direction sought with a large enough effect in the repeat runs; inconclusive = weak or mixed curves; inactive = no such curve, though single readings can be large; an effect the other way counts as inactive or inconclusive.
Legend:
[1] = qHTS assay to identify small molecule agonists of the vitamin D receptor (VDR) signaling pathway - cell viability counter screen (AID 743224); note: nearly all actives have a fitted effect of over 50% in size; note: potency is the fitted concentration of half-maximal effect
Summary of the method: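 Plated VDR-bla cells (4 h, 37C) received compound, incubated 16 h, then LiveBLAzer substrate 2 h RT; CellTiter-Glo added afterwards, luminescence read at 30 min.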

[2] = qHTS assay to identify small molecule antagonists of the vitamin D receptor (VDR) signaling pathway - cell viability counter screen (AID 743225); note: nearly all actives have a fitted effect of over 50% in size; note: potency is the fitted concentration of half-maximal effect
Summary of the method: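 Luminescent cell viability (CellTiter-Glo) in VDR-bla HEK 293T cells after 16 h compound exposure at 37C in the presence of 3 nM final 1-alpha,25-dihydroxy vitamin D3.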

[3] = qHTS assay to identify small molecule agonists of the NFkB signaling pathway (AID 1159509; active = well fitted curve in the direction sought with a large enough effect in the signal ratio in the repeat runs, not every such curve was filed as active; the % refers to the signal ratio; note: series mostly up to about 61 µM)
Summary of the method: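 NFkB-bla ME-180 cells carry a beta-lactamase reporter under an NF-kB response element. They were plated overnight, then exposed to compounds for 5 h at 37 C. Read-out is LiveBLAzer FRET after 1.5 hr at room temperature (405 nm excitation; 460/530 nm emission).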

[4] = qHTS assay to identify small molecule agonists of the NFkB signaling pathway - cell viability counter screen (AID 1159515; calls by dose curve; note: nearly all actives have a fitted effect of over 55% in size; note: potency is the fitted concentration of half-maximal effect)
Summary of the method: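 Using the same wells as the NFkB reporter read, ME-180 NFkB-bla cells given compounds for 5 hr were assessed for viability via CellTiter-Glo, with luminescence taken after a 30 min room-temperature incubation.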

[5] = qHTS assay to identify small molecule agonists of the endoplasmic reticulum stress response signaling pathway - cell viability counter screen (AID 1159517; calls by dose curve;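 note: HeLa cells carrying an ER stress response element beta-lactamase reporter; series mostly up to about 61 µM; nearly all actives have a fitted effect of over 50% in size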)
Summary of the method: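 CellTiter-Glo was added to wells already read for beta-lactamase FRET, and luminescence was recorded 30 min later. Cells: ESRE-bla HeLa, 1,500 per well, compound exposure 5 hr at 37 C.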

[6] = qHTS assay to identify small molecule antagonists of the retinoid-related orphan receptor gamma (ROR-gamma) signaling pathway - cell viability counter screen (AID 1159520); note: nearly all actives have a fitted effect of over 50% in size; note: potency is the fitted concentration of half-maximal effect
Summary of the method: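 Tet-on ROR gamma CHO cells (1,000/well) were plated 4 hr, given compounds in DMSO for 2 hr at 37 C, then induced with 1 uM final doxycycline for 16 hr. Viability was read as ATP by CellTiter-Glo luminescence after 30 min.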

[7] = qHTS assay to identify small molecule agonists of the AP-1 signaling pathway - cell viability counter screen (AID 1159525; calls by dose curve; note: nearly all actives have a fitted effect of over 55% in size; note: potency is the fitted concentration of half-maximal effect)
Summary of the method: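 ME-180 AP-1-bla, 2500 cells/well, Opti-MEM + 0.5% dialyzed FBS; overnight 37 °C; cpd 15-pt titration, 5 h 37 °C; CellTiter-Glo 30 min RT; luminescence read; normalised to TOAB and DMSO controls.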

[8] = qHTS assay to identify small molecule agonists of the AP-1 signaling pathway (AID 1159526; calls by dose curve)
[9] = qHTS assay to identify small molecule agonists of the RXR signaling pathway - cell viability counter screen (AID 1159529); note: nearly all actives have a fitted effect of over 50% in size; note: potency is the fitted concentration of half-maximal effect
Summary of the method: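 Same-well viability check after the LiveBLAzer FRET read: CellTiter-Glo added, luminescence measured after 30 min at room temperature. Reporter HEK 293T cells had been treated with compounds for 16 hr following a 5 hr preincubation.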

[10] = qHTS assay to identify small molecule antagonists of the retinoid acid receptor (RAR) signaling pathway - cell viability counter screen (AID 1159551); note: nearly all actives have a fitted effect of over 35% in size; note: potency is the fitted concentration of half-maximal effect
Summary of the method: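 Retinol-stimulated (1 uM final) C3RL4 cells, compound 6 h, 37 C; readout CellTiter-Glo luminescence (ATP) after 30 min RT incubation.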

[11] = qHTS assay to identify small molecule agonists of the endoplasmic reticulum stress response signaling pathway (AID 1159516; active = well fitted activation curve with a large enough effect in the signal ratio in the repeat runs, not every such curve was filed as active; the % refers to the signal ratio)
Summary of the method: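 An ESRE-bla HeLa cell assay: compounds were pin-transferred from DMSO onto overnight-plated cells and left 5 hr at 37 C. Substrate was then loaded for 2 hr at room temperature before reading fluorescence at 460 nm and 530 nm.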

[12] = qHTS assay to identify small molecule agonists of the retinoic acid receptor (RAR) signaling pathway (AID 1159553)
Summary of the method: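 Reporter readout comes from luciferase under RARE control in C3RL4 cells; compound exposure lasts 6 hr at 37 C in 5% CO2, and luminescence is recorded following a 30 min room-temperature incubation with reagent.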

[13] = molecular target: Nuclear receptor ROR-gamma (Homo sapiens) (UniProt P51449); assay: qHTS assay to identify small molecule antagonists of the retinoid-related orphan receptor gamma (ROR-gamma) signaling pathway (AID 1159521; note: nearly all actives have a fitted effect of over 50% in size; note: potency is the fitted concentration of half-maximal effect)
Summary of the method: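 CHO cells expressing RORγ under a TET-on promoter, luciferase under RORE control. Dox 1 uM final, 16 h; compounds added 2 h prior. Luminescence decrease measured.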

[14] = molecular target: Retinoic acid receptor RXR-alpha (Homo sapiens) (UniProt P19793); assay: qHTS assay to identify small molecule agonists of the RXR signaling pathway (AID 1159527; calls by dose curve; note: nearly all actives have a fitted effect of over 35% in size)
Summary of the method: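 Beta-lactamase reporter assay, agonist format. Engineered HEK 293T line, charcoal-stripped FBS at 2%, overnight (16 hr) exposure, fluorescence at 460 and 530 nm after 405 nm excitation.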

[15] = qHTS assay to identify small molecule antagonists of the retinoic acid receptor (RAR) signaling pathway (AID 1159552; note: nearly all actives have a fitted effect of over 50% in size; note: potency is the fitted concentration of half-maximal effect)
Summary of the method: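 Readout: luciferase luminescence, 30 min post-reagent at RT. Setup: C3RL4 RARE reporter cells, compounds plus retinol 1 uM final, 6 hr incubation at 37 C and 5% CO2.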

Retinoic acid receptor RXR-alpha (Homo sapiens), sequence (P19793 whole entry, looked up): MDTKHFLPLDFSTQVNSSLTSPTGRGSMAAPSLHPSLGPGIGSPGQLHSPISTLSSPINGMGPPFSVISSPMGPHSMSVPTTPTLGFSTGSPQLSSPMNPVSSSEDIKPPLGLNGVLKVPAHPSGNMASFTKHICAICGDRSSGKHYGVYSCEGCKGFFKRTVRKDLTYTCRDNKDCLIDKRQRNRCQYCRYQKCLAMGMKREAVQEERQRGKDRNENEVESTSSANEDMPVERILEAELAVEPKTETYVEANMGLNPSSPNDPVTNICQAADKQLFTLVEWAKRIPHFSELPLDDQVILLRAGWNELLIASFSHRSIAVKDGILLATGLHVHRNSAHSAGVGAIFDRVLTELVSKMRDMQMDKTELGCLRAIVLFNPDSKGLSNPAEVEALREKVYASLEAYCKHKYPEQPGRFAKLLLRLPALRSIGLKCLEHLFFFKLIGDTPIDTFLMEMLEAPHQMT

CCOP(=S)(OCC)SCSCC
Potency [1]: inactive | Potency [2]: inactive | outcome [3]: inactive | Potency [4]: inactive | Potency [5]: inactive | Potency [6]: inactive | Potency [7]: inactive | outcome [8]: inactive | Potency [9]: inactive | Potency [10]: inactive

COP(=S)(Oc1cc(Cl)c(Br)cc1Cl)c1ccccc1 (stereo not drawn)
Potency [1]: 38.9 µM (active) | Potency [2]: inactive | outcome [3]: inactive | Potency [4]: inactive | outcome [11]: inactive | Potency [7]: inactive | Potency [10]: inactive | Potency [12]: inactive

CCC(Cl)CCl (stereo not drawn)
Potency [1]: inactive | Potency [2]: inactive | outcome [3]: inactive | Potency [4]: inactive | Potency [5]: inactive | Potency [6]: inactive | Potency [13]: inactive | Potency [7]: inactive | outcome [8]: inactive | Potency [14]: inactive | Potency [9]: inactive | Potency [10]: inactive | Potency [15]: inactive

C=CC(=O)OCC(C)O (stereo not drawn)
Potency [1]: inactive | Potency [2]: inactive | outcome [3]: inactive | outcome [11]: inactive | Potency [5]: inactive | Potency [6]: inactive | Potency [13]: inactive | outcome [8]: inactive | Potency [14]: inactive | Potency [9]: inactive | Potency [15]: inactive | Potency [12]: inactive

CC(=O)C(C)(C)C
Potency [1]: inactive | Potency [2]: inactive | outcome [3]: inactive | Potency [4]: inactive | Potency [6]: inactive | Potency [7]: inactive | outcome [8]: inactive | Potency [10]: inactive | Potency [15]: inactive

CCCCCCCCCCOC(=O)c1ccccc1C(=O)OCCCCCCCCCC
Potency [1]: inactive | outcome [3]: inactive | Potency [4]: inactive | Potency [6]: inactive | Potency [13]: inactive | outcome [8]: inactive | Potency [14]: inactive | Potency [10]: inactive

CN1C(=O)C(O)N=C(c2ccccc2)c2cc(Cl)ccc21 (stereo not drawn)
Potency [1]: inactive | Potency [2]: inactive | outcome [3]: inactive | Potency [4]: inactive | Potency [6]: inactive | Potency [13]: inactive | Potency [7]: inactive | outcome [8]: inactive | Potency [14]: inactive | Potency [9]: inactive | Potency [10]: inactive | Potency [15]: 63.3 µM (active) | Potency [12]: inactive

CC/C(=N\OC/C=C/Cl)C1=C(O)CC(C2CCOCC2)CC1=O (stereo not drawn)
Potency [1]: inactive | Potency [2]: inactive | outcome [3]: inactive | Potency [4]: inactive | Potency [6]: inactive | Potency [13]: inactive | Potency [7]: inactive | outcome [8]: inactive | Potency [14]: inactive | Potency [9]: inactive | Potency [10]: inactive

IC(I)=C(I)I
Potency [1]: 11 µM (active) | Potency [2]: 17.4 µM (active) | outcome [3]: inactive | Potency [4]: 54.9 µM (active) | Potency [6]: 3.86 µM (active) | Potency [13]: 2.73 µM (active) | Potency [7]: 24.5 µM (active) | Potency [9]: 12.3 µM (active) | Potency [10]: 30.6 µM (active) | Potency [15]: 2.73 µM (active)

ClCC(Br)CBr (stereo not drawn)
Potency [1]: inactive | Potency [2]: inactive | outcome [3]: inactive | Potency [4]: inactive | Potency [6]: inactive | Potency [13]: inactive | Potency [7]: inactive | outcome [8]: inactive | Potency [14]: inactive | Potency [10]: inactive | Potency [15]: inactive | Potency [12]: inactive

N#Cc1cc(I)c(O)c(I)c1
outcome [3]: inactive | outcome [11]: inactive | Potency [5]: inactive | Potency [6]: inactive | Potency [13]: 24.3 µM (active) | Potency [7]: inactive | outcome [8]: inactive | Potency [10]: inactive | Potency [15]: 68.6 µM (active)

C=CC(=O)OCCCCO
Potency [1]: inactive | Potency [2]: inactive | outcome [3]: inactive | outcome [11]: inactive | Potency [5]: inactive | Potency [6]: inactive | Potency [7]: inactive | Potency [14]: inactive

CCOP(=O)(OCC)SCCSCC
Potency [1]: inactive | Potency [2]: inactive | outcome [3]: inactive | outcome [11]: inactive | Potency [5]: inactive | Potency [6]: inactive | Potency [13]: inactive | Potency [7]: inactive | outcome [8]: inactive | Potency [14]: inactive | Potency [10]: inactive | Potency [15]: inactive | Potency [12]: inactive

CCOC(=O)C(Cl)C(C)=O (stereo not drawn)
Potency [1]: inactive | outcome [3]: inactive | Potency [4]: inactive | Potency [6]: inactive | Potency [13]: inactive | Potency [7]: inactive | outcome [8]: inactive | Potency [14]: inactive | Potency [9]: inactive | Potency [10]: inactive | Potency [15]: inactive | Potency [12]: inactive

O=C(O)C1(c2ccc3c(c2)OC[C@H](Cc2ccc(-c4ccccc4)cc2)[C@H]3O)CCCC1
Potency [1]: 49 µM (active) | Potency [2]: 49 µM (active) | outcome [3]: inactive | Potency [4]: inactive | Potency [13]: 54.5 µM (active) | Potency [7]: inactive | outcome [8]: inactive | Potency [10]: inactive | Potency [15]: inactive | Potency [12]: inactive

O=C1c2ccccc2C(=O)C1C(=O)C(c1ccccc1)c1ccccc1
Potency [2]: inactive | outcome [3]: inactive | Potency [4]: inactive | Potency [6]: inactive | Potency [7]: inactive | outcome [8]: inactive | Potency [9]: inactive | Potency [10]: inactive | Potency [15]: inactive

CCOP(=S)(Oc1ccc([N+](=O)[O-])cc1)c1ccccc1 (stereo not drawn)
Potency [1]: inactive | Potency [2]: inactive | outcome [3]: inactive | outcome [11]: inactive | Potency [5]: inactive | Potency [6]: inactive | Potency [7]: inactive | outcome [8]: inactive | Potency [9]: inactive | Potency [10]: inactive | Potency [15]: inactive | Potency [12]: inactive

NS(=O)(=O)C(F)(F)C(F)(F)C(F)(F)C(F)(F)C(F)(F)C(F)(F)C(F)(F)C(F)(F)F
Potency [1]: 49 µM (active) | outcome [3]: inactive | Potency [4]: inactive | Potency [6]: inactive | Potency [13]: 54.5 µM (active) | Potency [7]: inactive | outcome [8]: inactive | Potency [9]: inactive | Potency [10]: inactive | Potency [15]: inactive | Potency [12]: inactive

C=CCCl
Potency [1]: inactive | Potency [2]: inactive | outcome [3]: inactive | Potency [4]: inactive | Potency [6]: inactive | Potency [7]: inactive | outcome [8]: inactive | Potency [14]: inactive | Potency [9]: inactive | Potency [10]: inactive | Potency [15]: inactive | Potency [12]: inactive

BrCC(Br)C1CCC(Br)C(Br)C1 (stereo not drawn)
Potency [2]: inactive | outcome [3]: inactive | Potency [4]: inactive | Potency [6]: inactive | Potency [7]: inactive | Potency [9]: inactive | Potency [10]: inactive | Potency [12]: inactive

CCN(C)N=O
Potency [1]: inactive | outcome [3]: inactive | Potency [4]: inactive | Potency [7]: inactive | Potency [14]: inactive | Potency [9]: inactive | Potency [10]: inactive | Potency [15]: inactive

O=Cc1ccc(Cl)cc1Cl
Potency [1]: inactive | Potency [2]: inactive | outcome [3]: inactive | outcome [11]: inactive | Potency [5]: inactive | Potency [6]: inactive | Potency [13]: inactive | Potency [7]: inactive | outcome [8]: inactive | Potency [14]: inactive | Potency [10]: inactive | Potency [15]: inactive

ClCc1ccccc1
Potency [1]: inactive | Potency [2]: inactive | outcome [3]: inactive | Potency [4]: inactive | Potency [6]: inactive | Potency [13]: inactive | outcome [8]: inactive | Potency [14]: inactive | Potency [9]: inactive | Potency [10]: inactive | Potency [15]: inactive

Nc1nc(=S)[nH][nH]1
Potency [1]: inactive | Potency [2]: inactive | outcome [3]: inactive | Potency [4]: inactive | Potency [13]: inactive | Potency [7]: inactive | outcome [8]: inactive | Potency [14]: inactive | Potency [9]: inactive | Potency [10]: inactive | Potency [15]: inactive | Potency [12]: inactive

Source: PubChem BioAssay (Tox21)
